Experimental data: PubChem BioAssay (EPA / NIEHS)
Results filed as inconclusive are left out. Active and inactive are the calls of the source. Rule for the calls, unless noted: active = hit-call score of the fitted dose curve at least 0.9, where 1 is the maximum; inactive = score below 0.9.

How the values were obtained:
[1] = TAMU_PeakParms_SingleDonor1434_QT: Texas A&M University (TAMU) 1.5-hr Human Induced Pluripotent Stem Cell (iPSC)-derived Cardiomyocytes Calcium (Ca+2) Flux Assay for Cardiotoxicity: QT (decay-rise ratio) (AID 2284235; active = hit-call score of the fitted dose curve at least 0.9, where 1 is the maximum)
In short: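 Decay/rise ratio of calcium-flux fluorescence scored after 90 min exposure (37C) of donor 1434 iPSC cardiomyocytes to 0.2–100 uM (0.5% DMSO). Beat-cessation and severe-notch points removed; POD is EC05, a 5% rise over DMSO.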

[2] = CCTE_Mundy_HCI_Cortical_NOG_NeuronCount: CCTE's Neurite Outgrowth Assay in rat cortical cells for Neuron Count, Mundy Lab (AID 2284236; active = hit-call score of the fitted dose curve at least 0.9, where 1 is the maximum;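 note: neurons counted by imaging betaIII-tubulin and Hoechst stained cortical cells; cells exposed to compound for about 48 hours before fixation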)
In short: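 Read-out: neuron number by high-content imaging of betaIII-tubulin (Alexa Fluor-488) and Hoechst-labelled rat primary cortical cells.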

[3] = CCTE_Mundy_HCI_Cortical_NOG_BPCount: CCTE's Neurite Outgrowth Assay in rat cortical cells for Branch Point Count, Mundy Lab (AID 2284237)
In short: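 Measured 50.33 h after dosing, this morphology endpoint uses rat primary cortical cultures labelled for betaIII-tubulin. Branch points are quantified by high-content imaging, with DMSO as negative control and baseline.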

[4] = CCTE_Mundy_HCI_hNP1_Casp3_7: CCTE's Caspase-Glo 3/7 Assay in human neuroprogenitor cells for Apoptosis, Mundy Lab (AID 2284240)
In short: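 Apoptosis is scored by activated caspase-3/7 luminescence in WA09-derived neural progenitor cells, measured 26.5 h after chemical dosing. Values represent gain of signal relative to DMSO vehicle.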

[5] = CCTE_Mundy_HCI_hNP1_CellTiter: CCTE's Cell Titer-Glo 2 Assay in human neuroprogenitor cells for Viability, Mundy Lab (AID 2284241; active = hit-call score of the fitted dose curve at least 0.9, where 1 is the maximum)
In short: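 Human neural progenitor cells (hNP1, WA09-derived) were plated on poly-L-ornithine/laminin and grown 40 to 44 hours at 37 °C, 5% CO2 before chemical addition. Twenty-four hours later, ATP was measured by CellTiter-Glo luminescence; loss of signal versus DMSO indicates reduced viability.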

[6] = read-out: Interleukin 17A (IL17A), IL17A (gene 3605); experiment: BSK_BT_xIL17A: BioMAP Diversity Plus: BT Assay for Interleukin 17A (IL17A) Biomarker Activity (AID 2284229); conditions: primary human B cells with PBMC
In short: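 Luminex xMAP quantification of secreted IL-17A after 24 h chemical exposure of a primary human B cell/PBMC co-culture. Signal increases fitted relative to DMSO negative control.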

[7] = read-out: Tumor necrosis factor (Homo sapiens) (UniProt P01375); experiment: BSK_BT_xTNFa: BioMAP Diversity Plus: BT Assay for Tumor necrosis factor alpha (TNF-alpha) Biomarker Activity (AID 2284230); conditions: primary human B cells with PBMC
In short: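 Human primary co-culture of B cells and peripheral blood mononuclear cells; TNF-alpha in supernatant, 24 h post-dose, Luminex multiplex; DMSO = baseline.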

[8] = read-out: Vascular cell adhesion molecule 1 (VCAM1), VCAM1 (gene 7412); experiment: BSK_MyoF_VCAM1: BioMAP Diversity Plus: MyoF Assay for Vascular cell adhesion molecule 1 (VCAM1) Biomarker Activity (AID 2284231); conditions: primary human lung fibroblasts
In short: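 ELISA readout of VCAM-1 on human lung fibroblast cultures 24 hours after dosing, analyzed for signal gain relative to DMSO. Overt cytotoxicity was checked by sulforhodamine B total-protein staining in parallel cultures.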

[9] = read-out: Collagen I, COL1A1 (gene 1277); experiment: BSK_MyoF_CollagenI: BioMAP Diversity Plus: MyoF Assay for Collagen I Biomarker Activity (AID 2284238); conditions: primary human lung fibroblasts
In short: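 Collagen I levels measured by ELISA on human lung fibroblast cultures 24 h post-dosing, with curve fitting in the positive direction relative to DMSO; SRB staining of parallel wells marked cytotoxicity.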

[10] = read-out: Collagen III, COL3A1 (gene 1281); experiment: BSK_MyoF_CollagenIII: BioMAP Diversity Plus: MyoF Assay for Collagen III Biomarker Activity (AID 2284239); conditions: primary human lung fibroblasts
In short: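 Collagen III biomarker quantified by ELISA in human lung fibroblast cultures 24 h after dosing. Activity fitted in the positive direction against DMSO as baseline.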

[11] = read-out: Interleukin 17F (IL17F), IL17F (gene 112744); experiment: BSK_BT_xIL17F: BioMAP Diversity Plus: BT Assay for Interleukin 17F (IL17F) Biomarker Activity (AID 2284243); conditions: primary human B cells with PBMC
In short: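 Human B cells co-cultured with PBMC; secreted IL-17F quantified by LumineX xMAP 24 hours after chemical dosing. Activity fitted in the positive direction against DMSO negative control as baseline.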

[12] = read-out: Actin alpha 1 (ACTA1), ACTA1 (gene 58); experiment: BSK_MyoF_ACTA1: BioMAP Diversity Plus: MyoF Assay for Actin alpha 1 (ACTA1) Biomarker Activity (AID 2284244); conditions: primary human lung fibroblasts
In short: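 ELISA read-out of a-SMA in primary human lung fibroblast cultures, 24 h post-dosing. Activity scored in the positive direction versus DMSO baseline.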

[13] = read-out: Interleukin 2 (IL2), IL2 (gene 3558); experiment: BSK_BT_xIL2: BioMAP Diversity Plus: BT Assay for Interleukin 2 (IL2) Biomarker Activity (AID 2284245); conditions: primary human B cells with PBMC
In short: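 Readout: supernatant IL-2 via Luminex xMAP after 24 h chemical dosing of a B cell/PBMC primary human co-culture. DMSO serves as negative control and baseline; increases in signal were fitted.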

[14] = read-out: Basic fibroblast growth factor (bFGF), FGF2 (gene 2247); experiment: BSK_MyoF_bFGF: BioMAP Diversity Plus: MyoF Assay for Basic fibroblast growth factor (bFGF) Biomarker Activity (AID 2284246); conditions: primary human lung fibroblasts
In short: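 Primary human lung fibroblast culture, 24 h compound exposure; ELISA read-out of bFGF. Positive-direction fit vs DMSO baseline. Cytotoxicity: SRB stain (0.1% SRB, 10% TCA fixation, 560 nm) in parallel wells.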

[15] = read-out: Collagen IV, COL4A1 (gene 1282); experiment: BSK_MyoF_CollagenIV: BioMAP Diversity Plus: MyoF Assay for Collagen IV Biomarker Activity (AID 2284247); conditions: primary human lung fibroblasts
In short: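 ELISA read-out of Collagen IV in lung fibroblast cultures, 24 h post-dosing; gain of signal relative to DMSO vehicle baseline defines activity.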

[16] = read-out: Plasminogen activator inhibitor-1 (PAI1), SERPINE1 (gene 5054); experiment: BSK_MyoF_PAI1: BioMAP Diversity Plus: MyoF Assay for Plasminogen activator inhibitor-1 (PAI1) Biomarker Activity (AID 2284256); conditions: primary human lung fibroblasts;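 for outcome: PAI-1 protein level measured by ELISA in fibroblast cultures; PAI-1 read 24 h after compound addition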
In short: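 Human lung fibroblasts (MyoF system) were exposed to test chemicals for 24 h, then PAI-1 was quantified by ELISA. Activity was fitted in the positive (signal-gain) direction relative to DMSO vehicle as baseline.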

[17] = UKN2_HCS_IMR90_cell_viability: Viability Assessment in the University of Konstanz (UKN) Leist Lab Neural Crest Cell Migration Assay in human induced IMR90 Pluripotent Stem Cells (UKN2) (AID 2284233);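 note: cells exposed to compound for 24 h after a 24 h migration phase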
In short: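 After calcein-AM/Hoechst staining, viability is quantified by high-content fluorescence imaging, relative to DMSO, in iPSC (IMR90)-derived neural crest cells. Exposure lasts 24 h, starting after a 24 h migration period on PLO/laminin/fibronectin coating.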

[18] = CCTE_Mundy_HCI_Cortical_Synap_Neur_Matur_NeuronCount: CCTE's Synaptogenesis and Neurite Maturation Assay in rat cortical cells for Neuron Count, Mundy Lab (AID 2284242; active = hit-call score of the fitted dose curve at least 0.9, where 1 is the maximum)
In short: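 Rat cortical cultures; AraC DIV 5; chemical dosing + media change DIV 7 to DIV 12 (288.33 h readout). Fix, Hoechst, anti-MAP2/anti-synaptophysin immunostain; HCI neuron count vs DMSO baseline.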

[19] = TAMU_HCS_1.5hr_SingleDonor1434_Cytotoxicity: Cytotoxicity Assessment using High-content Screening (HCS) Fluorescent Imaging for the Texas A&M University (TAMU) 1.5-hr Human Induced Pluripotent Stem Cell (iPSC)-derived Cardiotoxicity Assay (AID 2284234; active = hit-call score of the fitted dose curve at least 0.9, where 1 is the maximum)
In short: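 Nuclear counts from Hoechst 33342 imaging define cytotoxicity here, with EC10 (10% cell-count loss relative to DMSO) as point of departure. iPSC cardiomyocytes received 0.2-100 uM test chemical in 0.5% DMSO for 1.5 h at 37 C.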

Chain of Tumor necrosis factor (Homo sapiens) (P01375 whole entry, looked up): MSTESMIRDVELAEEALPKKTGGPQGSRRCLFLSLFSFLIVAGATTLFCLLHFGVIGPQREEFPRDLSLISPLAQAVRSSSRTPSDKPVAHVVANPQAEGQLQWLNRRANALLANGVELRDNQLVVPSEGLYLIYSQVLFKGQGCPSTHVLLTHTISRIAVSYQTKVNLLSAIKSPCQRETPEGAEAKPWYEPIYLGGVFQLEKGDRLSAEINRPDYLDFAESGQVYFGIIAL

O=C(O)c1ccccc1
outcome [1]: inactive | outcome [2]: inactive | outcome [3]: inactive | outcome [4]: inactive | outcome [5]: inactive

CSC(=O)c1cccc2nnsc12
outcome [3]: inactive | outcome [4]: inactive | outcome [5]: inactive

N#CSCSc1nc2ccccc2s1
AC50 [6]: 4.06 µM (active) | AC50 [7]: 7.28 µM (active) | AC50 [8]: 4.37 µM (active) | AC50 [9]: 5.73 µM (active) | AC50 [10]: 5.71 µM (active) | AC50 [11]: 4.93 µM (active) | AC50 [12]: 4.21 µM (active) | AC50 [13]: 5.16 µM (active) | AC50 [14]: 10.6 µM (active) | AC50 [15]: 6.4 µM (active) | AC50 [16]: 7.79 µM (active)

CCN(CC)C(=O)c1cccc(C)c1
outcome [17]: inactive | outcome [2]: inactive | outcome [3]: inactive | outcome [4]: inactive | outcome [5]: inactive | outcome [18]: inactive

c1ccc2[nH]c(-c3cscn3)nc2c1
outcome [19]: inactive | outcome [1]: inactive

S=C(S)NCCNC(=S)S.[Mn+2].[S-]C([S-])=NCCN=C([S-])[S-].[Zn+2]
outcome [3]: inactive | outcome [4]: inactive

CCC(C)OC(=O)N1CCCCC1CCO (stereo not given)
outcome [6]: inactive | outcome [7]: inactive | outcome [8]: inactive | outcome [9]: inactive | outcome [10]: inactive | outcome [11]: inactive | outcome [12]: inactive | outcome [13]: inactive | outcome [14]: inactive | outcome [15]: inactive | outcome [16]: inactive
